Compound activity as filed in PubChem.
HT1080NT lethal: kills 2HG-producing HT-1080-NT fibrosarcoma cells; HT-1080-NT fibrosarcoma viability, CellTiter-Glo ATP luminescence, 48 h; Potency, µM (titrated, usually from 46.1 µM), without a hit: top-dose activity, negative = less viability, most hits filed as cytotoxic; actives 1.6% (n = 360,000); AID 686970;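 also: NT is the 2HG producing partner of a matched IDH1 knockdown line; potency is read from the fitted curve at half-maximal effect; 0% = DMSO-treated cells and -100% = media-only wells without cells; nearly all actives have a fitted effect of over 55% in size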
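HT-1080-NT fibrosarcoma cells (2HG-overproducing), 750 cells/well in RPMI with 5% FBS, dosed after 2 h and incubated 48 h at 37C. CellTiter-Glo luminescence normalized to DMSO and no-cell wells; concentration-response curves fitted and classed.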
HT1080 IDH1KD tx: toxicity to HT-1080 IDH1 knockdown cells (counter line) | HT-1080 IDH1 knockdown viability, ATP luminescence, 48 h | Potency, µM (top dose mostly 46.1 µM), for inactives: top-dose activity, negative = toxicity, actives largely listed as cytotoxic | actives 2% (n = 360,000) | AID 686971;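 also: potency is read from the fitted curve at half-maximal effect; 0% = DMSO wells and -100% = cell-free medium wells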
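Assay cells: HT-1080 with IDH1 knockdown, 750 per well, RPMI/5% FBS. Exposure: 48 h at 37 °C following 2 h pre-incubation. Read: CellTiter-Glo luminescence; fitted concentration-response, curve class assigned.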
IL1B secr inh: blocks inflammasome-driven IL-1 beta release | actives 4.7% (n = 360,000) | THP-1 LPS/ATP IL-1B secretion, AlphaLISA, 16 h; hits give low values | activity change, % at 57.5 µM; in the data active = activity change below about -50%; inconclusive = mostly about -30% to -49%
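Secreted IL-1B measured by AlphaLISA bead assay after 16 h compound exposure of THP-1 cells; compounds (final up to 57.5 uM) added 1 h before LPS (250 ng/mL) and ATP (1.25 mM) stimulation; lower signal means less secretion.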
TDP1 cell noCPT: qHTS for Inhibitors of human tyrosyl-DNA phosphodiesterase 1 (TDP1): qHTS in cells in absence of CPT. DT40 Tdp1-/- hTDP1 cells, no CPT, ATP luminescence, 48 h. Potency, µM (highest dose often 46.2 µM), inactives show at the top dose activity change, negative = growth inhibition, usual class: inhibitors. actives 15% (n = 420,000); also: potency is read from the fitted curve at half-maximal effect; nearly all actives have a fitted effect of over 55% in size
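Chicken DT40 Tdp1-/- cells complemented with human TDP1, screened without camptothecin (DMSO vehicle only), 400 cells/well. Compounds pin-transferred, cells incubated at 37 °C for at least 48 hr. Growth read as ATP-dependent luminescence (CellTiter-Glo, 30 min at RT).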
TDP1 cell CPT: growth inhibition of DT40 Tdp1-/-;hTDP1 cells with camptothecin (screen for TDP1 inhibitors). chicken DT40 Tdp1-/-;hTDP1 cells + 20 nM CPT, ATP luminescence, 48 h. Potency, µM (highest dose often 46.2 µM), for inactives: at the highest dose activity change, negative = growth inhibition, usual class: inhibitors. AID 686979. actives 12% (n = 420,000); also: potency is read from the fitted curve at half-maximal effect; nearly all actives have a fitted effect of over 55% in size
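Chicken DT40 Tdp1-/- cells stably complemented with human TDP1 were seeded at 400 cells/well in medium containing 20 nM camptothecin, exposed to pin-transferred compounds, and grown at 37 °C for at least 48 hr. Viability was read as ATP luminescence.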
* = called active by the depositor; ? = inconclusive; · = no result given. Rows were chosen to be rich in hits. Some 19% of all compounds tested hit in one or more screens of this group. Unless noted, calls follow the shape of the dose curve; as a rule, active = well fitted curve in the direction sought with a large enough effect; inconclusive = small, poorly fitted or top-dose-only effect, or another doubt; inactive = no such curve, though single readings can be large; an effect the other way counts as inactive or inconclusive. Unless noted, % is scaled to controls: 0 for no effect and ±100 for the full control effect.

SMILES	HT1080NT lethal	HT1080 IDH1KD tx	IL1B secr inh	TDP1 cell noCPT	TDP1 cell CPT
COc1ccc2c(c1)c1ncn(CCN3CCNCC3)c(=O)c1n2C	6%	-8%	-1	-28%	-28%
COc1ccc(C(=O)N2CCC3(CC2)NCCc2[nH]cnc23)cc1	-1%	0%	-14	-24%	-2%
O=C(c1cccs1)N1C[C@@H](O)[C@H](n2cc(-c3ccc(F)cc3)nn2)C[C@@H]1c1ccccc1	-8%	-10%	9	16µM*	18µM*
Cc1ccc(C(=O)CSc2nnnn2-c2ccccc2)o1	-2%	6%	0	0%	12%
CC(=O)N1N=C2c3ccccc3CCC2C1c1ccc(F)cc1 (configuration not stated)	?	21µM*	·	?	-27%
O=CN1CCN(C(=O)CC(c2ccccc2)c2cc(Br)ccc2O)CC1 (configuration not stated)	-7%	1%	-18	-7%	-13%
COc1ccc(CCNC(=O)CSc2nnc3ccc(-c4cccnc4)nn23)cc1OC	-1%	16%	-6	24%	-1%
CCNC(=O)c1cc2c(=O)n3cccc(C)c3nc2n(CCc2ccccc2)c1=N	-6%	-4%	13	13µM*	?
CC(=O)Nc1ccc(NS(=O)(=O)c2ccc3c(c2)CCCN3C(C)=O)cc1	·	·	·	2%	4%
CN(C)S(=O)(=O)N1CCCC(C(=O)c2ccc(-c3ccccc3)cc2)C1 (configuration not stated)	-1%	-1%	-23	23µM*	?
CCOC(=O)c1ccc(NC(=O)c2ccc3c(c2)C(=O)N(Cc2cccnc2)C3=O)cc1	11%	8%	3	-3%	-10%
CCCCn1c(=O)[nH]c(=O)c2c1nc(-c1cc(Br)ccc1OC)n2C	2%	2%	31	?	-2%
Cc1ccc(CNC(=O)CN(c2cc(C)cc(C)c2)S(=O)(=O)c2c(C)noc2C)cc1	·	·	·	?	-28%
COc1ccccc1NC(=O)CN(c1ccccc1)S(=O)(=O)c1ccccc1	-2%	-16%	0	-24%	-20%
O=C(c1cccc2ccccc12)C1CCCN(C(=O)CCCn2cncn2)C1 (configuration not stated)	-3%	-10%	-2	16µM*	-22%
C#CCOCCOCCOCCNc1nc(N2CCN(C(=O)[C@H](C(C)C)n3cc(CCO)nn3)CC2)nc(N2CCN(C(=O)[C@H]([C@@H](C)CC)n3cc(CCCCN)nn3)CC2)n1	-4%	-2%	-6	6%	-1%
COc1ccccc1CNC(=O)C1CCN(C2=NS(=O)(=O)C(c3ccc(C)c(C)c3)=C2C)CC1	·	·	·	18µM*	16µM*
Cc1cc(-c2nnc3n2N=C(c2ccc(-c4ccccc4)cc2)CS3)n[nH]1	23µM*	?	-62*	15µM*	23µM*
CCC(CC)c1nnc(NC(=O)c2ccc(N3CCCC3=O)cc2)s1	3%	12%	48	-8%	?
C(=C\c1ccccc1)/CN1CCN(C(c2ccnc3ccccc23)c2nnnn2C2CCCCC2)CC1 (configuration not stated)	?	?	?	18µM*	23µM*
CN(C)c1ccc(N/C(=N\S(=O)(=O)c2cccs2)c2ccccc2)cc1	-4%	-7%	-23	6.5µM*	?
CC(OC(=O)/C=C/c1ccccc1)C(=O)N1CCc2ccccc21 (configuration not stated)	0%	-4%	-8	-24%	-4%
CCc1ccc(NC(=O)N2CCN(C(=O)C3CCCO3)CC2)cc1 (configuration not stated)	16%	12%	7	3%	9%
COc1ccc(C(=O)CSc2nnc(-c3cccnc3)n2Cc2ccco2)cc1	16%	14%	?	?	-21%
CN(C)c1ncnc2ccc(-c3cccnc3)cc12	·	·	·	23µM*	12µM*
SMILES	HT1080NT lethal	HT1080 IDH1KD tx	IL1B secr inh	TDP1 cell noCPT	TDP1 cell CPT
COc1cc2c(cc1NC(=S)NC(=O)/C=C/c1ccco1)oc1ccccc12	?	?	15	?	16µM*
Cc1ccc(C)c(Cn2c3ccccc3c3cnn(CC(=O)NC(C)c4ccccc4)c(=O)c32)c1 (configuration not stated)	·	·	·	2.3µM*	2.9µM*
O=C(Nc1ccccc1O)c1ccc(NS(=O)(=O)c2cccc3cccnc23)cc1	-26%	?	32	7.3µM*	4.1µM*
CC1(C)CC(=O)C2=C(C1)NC(=O)CC2	17%	16%	-2	12%	-3%
O=C(Oc1ccnc2cc(Cl)ccc12)N1CCCCCC1	-20%	-13%	?	23µM*	?
COc1cccc(/C=C/c2nc(S(=O)(=O)c3ccccc3)c(N(C)C)o2)c1	10%	10%	?	?	?
O=C(COc1ccc(Cl)cc1)c1ccc(O)cc1O	-14%	-15%	-67*	?	5%
COc1ccccc1OCCCCNCCO	6%	4%	9	-7%	-1%
c1ccc(Nc2c3c(nc4ccccc24)CCC3)cc1	-8%	?	-13	15µM*	5.2µM*
CCc1cccc(CC)c1NC(=S)/C(=C(\[O-])c1ccc(Cl)s1)[n+]1ccccc1	-18%	-19%	-29	1.8µM*	2.3µM*
Cc1nc(C)c(C(=O)OCC(=O)Nc2ccc(C)c(C)c2)s1	-2%	-7%	6	?	-17%
Cc1ccc(-c2csc(=Nc3cccnc3)n2CCCn2ccnc2)cc1C	-6%	-20%	?	12µM*	16µM*
COc1cc(C2C3=C(COC3=O)OC(C)(C)Oc3cc4c(cc32)OCO4)cc(OC)c1OC (configuration not stated)	?	?	16	0.73µM*	1µM*
Cc1ccc(NC(=O)Cn2cc(C=O)c3ccccc32)cc1	-15%	0%	65	-24%	?
C=CCN=C1N[C@@H](c2ccc(Br)cc2)C(C(=O)OC)=C(C)N1Cc1ccccc1	·	·	·	?	13µM*
COC(=O)Cc1sc(-c2ccccn2)nc1-c1ccccc1	15%	1%	25	16µM*	?
O=C(CCC(=O)c1cccs1)c1cccs1	1%	0%	-2	-3%	-7%
COc1ccccc1N1CCN(Cc2cc(=O)oc3cc(C)ccc23)CC1	2%	-4%	?	?	23µM*
O=C(Cn1ncc2c(=O)oc3ccccc3c21)NCCN1CCN(c2ccccc2F)CC1	13%	2%	26	?	-23%
